# Rows were chosen to be rich in hits. Some 8% of all compounds tested hit in one or more screens of this group.
# KB-3-1 cytotox: KB-3-1 parental cell cytotoxicity; AID 1347075; KB-3-1 viability, CellTiter-Glo ATP luminescence, 72 h; Potency, µM (titrated, usually from 46.1 µM), actives largely listed as cytotoxic; actives 1.4% (n = 400,000); further: on the % scale 0 is the no-effect control and ±100 the full control effect; nearly all actives have a fitted effect of over 60% in size
#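 Using CellTiter-Glo luminescence, growth of non-resistant KB-3-1 adenocarcinoma cells is assessed 72 h after pin-tool compound addition at 37 °C. Normalized responses across the concentration series yield fitted curves.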
# HT1080-NT tox: kills 2HG-producing HT-1080-NT fibrosarcoma cells. HT-1080-NT fibrosarcoma viability, CellTiter-Glo ATP luminescence, 48 h. Potency, µM (titrated, usually from 46.1 µM), for inactives: top-dose activity, negative = less viability, most hits filed as cytotoxic. actives 1.6% (n = 360,000);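 further: NT is the 2HG producing partner of a matched IDH1 knockdown line; 0% = DMSO-treated cells and -100% = media-only wells without cells; nearly all actives have a fitted effect of over 55% in size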
#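 Fibrosarcoma NT cells, 750 per well in 5% FBS RPMI, were exposed to compound for 48 hours. Viability: CellTiter-Glo luminescence.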
# KB-V1 MDR tox: KB-V1 MDR subline cytotoxicity; KB-V1 MDR cells viability, CellTiter-Glo, 72 h; Potency, µM (doses to about 46.1 µM), most hits filed as cytotoxic; actives 3.4% (n = 400,000); further: on the % scale 0 is the no-effect control and ±100 the full control effect; nearly all actives have a fitted effect of over 60% in size
#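 qHTS viability screen in drug-selected KB-V1 MDR cells: 72 h compound treatment at 37 degrees C, ATP luminescence end point.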
# MCF10A rereplic: inducers of DNA re-replication in MCF 10A breast cells. actives 2.9% (n = 350,000). AID 624296. MCF 10A DNA re-replication, Hoechst nuclear intensity, 48 h. Potency, µM (doses to about 46.1 µM), for the others: top-dose activity, positive = re-replication, most hits filed as activators; further: % of control where 0% means no effect; nearly all actives have a fitted effect of over 50% in size
# HT1080 IDH1KD tx: kills HT-1080 cells with IDH1 knockdown. HT-1080 IDH1 knockdown viability, ATP luminescence, 48 h. actives 2% (n = 360,000). Potency, µM (doses to about 46.1 µM), inactives show at the highest dose activity, negative = toxicity, actives largely listed as cytotoxic;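 further: 0% = DMSO wells and -100% = cell-free medium wells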
#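 Cytotoxicity counter-line: IDH1KD HT-1080, 48 h, CellTiter-Glo. Curves classed by r2, magnitude and activity.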
# SW480 rereplic: DNA re-replication induction in SW480 cells; SW480 DNA re-replication, Hoechst DNA content imaging, 48 h; Potency, µM (top dose mostly 46.1 µM), for the others: at the top dose re-replication activation, usual class: activators; actives 1.8% (n = 340,000); AID 624297; further: % of control where 0% means no effect; nearly all actives have a fitted effect of over 55% in size
#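 Quantitative HTS format with DMSO vehicle controls; 48 hr drug incubation at 37 C, then 40 min Hoechst staining and scanning imager measurement at 405 nm excitation.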
# * marks the source's active call; other numbers are inactive results; i = inactive; u = inconclusive; x = no result shown; ! = not active in a repeat; [ ] = dose if it differs, or a comment. The call rests on the fitted dose curve; in most records, active means well fitted curve in the direction sought with a large enough effect; inconclusive means small, poorly fitted or top-dose-only effect, or another doubt; inactive means no such curve, though single readings can be large; an effect the other way counts as inactive or inconclusive. Potency means the concentration at half of the fitted maximal effect.
SMILES,KB-3-1 cytotox,HT1080-NT tox,KB-V1 MDR tox,MCF10A rereplic,HT1080 IDH1KD tx,SW480 rereplic
O=C(Nc1cc(Cl)ccc1-n1cncn1)c1ccc([N+](=O)[O-])s1,u,-21%,u,21µM*,-1%,23µM*
Nc1nc(-c2ccccc2)c(-c2ccccc2)s1,i,-2%,i,4%,-16%,-1%
CCOC(=O)COc1ccc([N+](=O)[O-])cc1-c1ccnc2cc(-c3ccc(Cl)cc3)nn12,i,x,u,x,x,x
COc1cc(/C=C/C(=O)c2ccc(Cl)s2)cc(OC)c1O,i,u,u,u,11µM*,u
Cn1nnnc1SCC(=O)c1ccc(Br)s1,i,0%,i,0%,11%,-3%
C[C@@H](NC(=O)c1coc(=O)c(Br)c1)c1ccccc1,12µM*,9.2µM*,u,u,8.2µM*,u
N#CCSc1nc2ccccc2c(=O)n1C1CCCCC1,i,-8%,u,-1%,7%,0%
CCOC(=O)c1sc(NC(=O)c2cc(-c3ccccc3C)nc3ccccc23)c(C#N)c1C,8.2µM*,u,u,2.6µM*,u,3%
NNC(=O)c1cc2ccccc2[nH]1,u,u,i,12µM*,2.1µM*,18µM*
Cc1ccc(C)c(NC(=O)CCC(=O)N/N=C/c2cc([N+](=O)[O-])ccc2O)c1,u,-16%,u,u,u,u
CCc1nc(-c2cc(S(=O)(=O)N3CCN(c4ccc(F)cc4)CC3)ccc2OC)no1,i,x,i,x,x,x
COc1ccc(C(=O)CC(Sc2ccccc2N)c2ccc(OC)cc2)cc1 (stereo not drawn),23µM*,-8%,i,x,-23%,x
COc1cc(CC(=O)NCc2ccc3c(c2)OCO3)cc(OC)c1OC,u,13%,i,-10%,8%,-6%[9.22 µM]
COc1ccc(N2CCN(C(=O)CN3CCSc4ccccc43)CC2)cc1,i,x,u,x,x,x
CC(C)(C)C(=O)Nc1nnc(SCc2cccc(F)c2)s1,i,2%,i,0.65µM*,2%,-10%
Cc1c(NS(=O)(=O)c2ccc(C(=O)NCc3ccccc3)cc2)c(=O)n(-c2ccccc2)n1C,i,-2%,i,23%,8%,3%
CCC(=O)N1CCN(c2c(Cl)cccc2[N+](=O)[O-])CC1,u,2%,u,-10%,0%,-2%
C/C(=N\N=C(N)N)c1ccc(Cl)c(Cl)c1,i,23µM*,u,u,18µM*,u
Cc1cc(C)c2oc(C(=O)Nc3c(C(=O)c4ccccc4)oc4ccccc34)cc(=O)c2c1,i,x,i,x,x,x
CC1=Nc2cc(C(=O)NC3CCCC3)ccc2Sc2ccc(Cl)cc21,3.3µM*,x,3.7µM*,x,x,x
O=c1oc2ccccc2c(Nc2cc3ccccc3cc2O)c1[N+](=O)[O-],15µM*,u,u,2.1µM*,u,u
COc1ccc(-c2cc(=O)oc3c(C)c(O)c(CN(C)C)cc23)cc1,i,-10%,2.3µM*,13%,-9%,12%
CCCCN(CC)C(=O)Cn1c(=O)n(-c2ccc(OCC)cc2)c(=O)c2c3c(sc21)CCC3,i,x,u,x,x,x
CCCCCCCCCCCCCCCC[n+]1ccc(/C=N/O)cc1,2.9µM*,21µM*,i,2.6µM*,23µM*,21µM*
C=C1C(=O)O[C@H]2[C@H]1[C@@H](O)CC(=C)[C@@H]1CC(=O)[C@@H](C)[C@H]21,i,u,i,12µM*,u,4.6µM*
SMILES,KB-3-1 cytotox,HT1080-NT tox,KB-V1 MDR tox,MCF10A rereplic,HT1080 IDH1KD tx,SW480 rereplic
CCC(SC1=Nc2ccccc2C2=NC(CC(C)C)C(=O)N12)C(=O)Nc1ccc2c(c1)OCO2 (stereo not drawn),u,-9%,15µM*,1%,-23%,-1%
Cc1cc(NC(=O)c2coc(=O)c(Br)c2)ccc1C(C)C,i,u,i,u,21µM*,u
CC(C)NC(=O)c1ccc2c(c1)N(CC(=O)Nc1ccccc1F)C(=O)C(C)(C)O2,i,-2%,i,0%,0%,-1%
CCN1CCN(CCCNC(=O)c2ccc(/C=C3/Sc4ccccc4N(Cc4ccccc4F)C3=O)cc2)CC1,u,18µM*,i,15µM*,15µM*,16µM*
COC(=O)Nc1nc2ccc(C(=O)c3ccccc3)cc2[nH]1,x,x,x,u,x,0.29µM*
CC(C)c1ccc(C(=O)Nc2ccc(-c3nc4ccccc4s3)c(Cl)c2)cc1,i,x,i,x,x,x
Cc1nn(-c2ccc(F)cc2)c2sc(C(=O)N3CCCCCC3)cc12,i,-18%,i,u,-27%,5%
Cc1cccc(C2=NN(c3ccccc3)[C@H](CO)[C@H]2c2ccccc2)c1,i,-23%,i,2.3µM*,-26%,16µM*
COc1ccc(-n2c(SCC(=O)NCc3ccc(Cl)cc3)nc3ccsc3c2=O)cc1,i,x,u,x,x,x
O=C(CCN1CCN(c2ccccc2F)CC1)Nc1ccc(F)cc1,i,5%,i,13%,0%,-2%
Cc1ccc2c(c1)=N/C(=N\c1[nH]c(O)c3ccccc13)N=2,u,23µM*,u,x,u,x
Cc1ccccc1-c1nnc2c3ccccc3c(C)nn12,u,9%,7.3µM*,1%,6%,-7%
